{"source": "ChEMBL document CHEMBL3988442", "about": "“University of Dundee, Small-Polar-MMV Screening Library” (2021)", "data": [{"target": "AMP-activated protein kinase, AMPK (Homo sapiens) (UniProt P54646+O43741+P54619+Q9UGJ0+Q9Y478+Q13131+Q9UGI9)", "experiment": "AMP-dependent Kinase enzyme assay. An in vitro enzyme assay that detects ADP turnover that is directly proportional to AMPK activity. This uses naive AMPK that is activated during the assay with MK-8722", "assay_type": "functional", "parameters": "scale not given: direction of the effect not stated beside the values", "settings": "30 µM", "units": {"Percent Effect": "%"}, "values": [{"smiles": "CN1CCCN(c2ccc(F)cc2CNC(=O)c2cccnc2)CC1", "Percent Effect": 38.2}, {"smiles": "Cc1csc(C(=O)N2CCC(S(C)(=O)=O)CC2)c1", "Percent Effect": -2.86}, {"smiles": "CSCCC1c2nc[nH]c2CCN1Cc1[nH]c2ccc(F)cc2c1C", "note": "(stereo not given)", "Percent Effect": 2.26}, {"smiles": "N#CC1COCCN1C(=O)c1ccc2cc[nH]c2c1", "note": "(stereo not given)", "Percent Effect": 6.24}, {"smiles": "O=C(CC1COCCN1)N1CCC2(CCc3ccccc32)CC1", "note": "(stereo not given)", "Percent Effect": -0.69}, {"smiles": "COc1cc(-c2cccc3c2OC(CN)C3)ccc1O", "note": "(stereo not given)", "Percent Effect": 59.7}, {"smiles": "Cc1ccc(-c2nc(C(=O)N(C)CC(=O)N(C)C)cs2)c(C)c1", "Percent Effect": -3.64}, {"smiles": "COCCOc1ncccc1NCc1nc2ccccc2n1C", "Percent Effect": 7.32}, {"smiles": "CN(Cc1ccccc1F)Cc1cc2c(cc1Br)OCCO2", "Percent Effect": -3.17}, {"smiles": "CCC(C)NC(=O)Nc1cccc(OC)c1", "note": "(stereo not given)", "Percent Effect": -9.8}, {"smiles": "CCCSCC(=O)NCc1cccc(CN(C)CC)c1", "Percent Effect": 5.85}, {"smiles": "CN(Cc1cscn1)Cc1cc2c(cc1Br)OCO2", "Percent Effect": -7.36}, {"smiles": "CCN(CC)CCN(CC(C)C)c1cc(C(F)(F)F)nc2ncnn12", "Percent Effect": 0.943}, {"smiles": "CCCn1ccnc1-c1cccc(NC(=O)C2CCCOC2)c1", "note": "(stereo not given)", "Percent Effect": -0.71}, {"smiles": "NC(=O)C(NC1CCN(CC2CCCCC2)CC1)c1ccc(F)cc1", "note": "(stereo not given)", "Percent Effect": -4.02}, {"smiles": "COc1ccc(Br)c(NC(=O)NCc2ncnn2C)c1", "Percent Effect": -1.33}, {"smiles": "CCOc1cc(Cl)ccc1CNC(=O)c1ccc(=O)n(C)c1", "Percent Effect": 10.5}, {"smiles": "CN(C)c1nc2sc(C(=O)N3CCNC(=O)CC3)cc2s1", "Percent Effect": 0.0719}, {"smiles": "O=C(Cn1nc2ccccc2n1)N1CCCC(O)(CN2CCCC2)C1", "note": "(stereo not given)", "Percent Effect": -2.27}, {"smiles": "Cc1nc(CN2CCCC2Cn2ccnc2C(C)C)nc2ccccc12", "note": "(stereo not given)", "Percent Effect": -10.6}, {"smiles": "CC(C)c1cc(C(=O)NCCc2nc(-c3ccncc3)n[nH]2)[nH]n1", "Percent Effect": 39.1}, {"smiles": "CCOc1ccc(Cl)cc1CCNC(=O)Cn1nc(C)ccc1=O", "Percent Effect": 5.21}, {"smiles": "CCCC1c2ccccc2CCN1CCS(C)(=O)=O", "note": "(stereo not given)", "Percent Effect": -0.239}, {"smiles": "Cc1nonc1CNC(=O)C(C)Oc1ccccc1F", "note": "(stereo not given)", "Percent Effect": 5.55}, {"smiles": "CCc1cnc(CNC(=O)NCCc2ccc(O)cc2)s1", "Percent Effect": 47.9}, {"smiles": "CCOCCCNCc1cc(O)c2cc(C)ccc2n1", "Percent Effect": -9.04}, {"smiles": "COC(=O)C1CCN(C(=O)Cn2nc(C)nc2-c2ccccc2)CC1", "Percent Effect": -7.76}, {"smiles": "CC(C)N(CC(=O)Nc1cccc(C(=O)N(C)C)c1)C1CC1", "Percent Effect": 1.38}, {"smiles": "Cc1c(C(=O)N2CCCN(S(C)(=O)=O)CC2)cnn1C", "Percent Effect": 10.1}, {"smiles": "CCOC(=O)c1n[nH]cc1CN1CCOC(Cc2ccc(OC)cc2)C1", "note": "(stereo not given)", "Percent Effect": 2.27}, {"smiles": "O=S(=O)(NCCCn1cncn1)c1ccc2c(c1)CCCC2", "Percent Effect": 6.33}, {"smiles": "CCCc1cc(N(CCOC)CC(F)F)n2ncnc2n1", "Percent Effect": 11.5}, {"smiles": "Cc1cc(CNC2(CO)CCOCC2)ccc1Br", "Percent Effect": 5.13}, {"smiles": "NC(=O)CN1CCC(c2noc3cc(F)ccc23)CC1", "Percent Effect": 12.7}, {"smiles": "CN(CCC#N)C(=O)Cn1cnc2c(Br)cccc2c1=O", "Percent Effect": 2.35}, {"smiles": "O=C(Cc1cccs1)NCc1ccnc(C2CCCOC2)n1", "note": "(stereo not given)", "Percent Effect": 12.2}, {"smiles": "CN1CCC(NC(=O)c2cc(Br)cc(Cl)c2O)C1=O", "note": "(stereo not given)", "Percent Effect": 11.8}, {"smiles": "Cc1nn(C)c(C)c1C1CCCN1CC(=O)N(C)c1nccs1", "note": "(stereo not given)", "Percent Effect": 10.2}, {"smiles": "COCC(NC(=O)c1cc(NC(C)=O)ccc1Cl)c1ccnn1C", "note": "(stereo not given)", "Percent Effect": -8.6}, {"smiles": "Cn1ccc(N2CCCC(NC(=O)c3ccsc3)C2=O)n1", "note": "(stereo not given)", "Percent Effect": -4.2}]}]}
